Assay results reported in PubChem BioAssay AID449762 (Southern Research Specialized Biocontainment Screening …, 2010).
Where “and” joins values, the source holds several entries; their conditions need not be identical. Equal values may be shown once. Hit rate of the full screen: of about 330,000 compounds, about 1,900 (0.58%) were called active. Another 4% or so got no clear call; they are omitted. A selection follows. Entries with a potency or affinity are not part of this list. Values without a mark were called inactive. Cut-off read from the data, not from the text of the source: inconclusive = inhibition above about 70% without an active follow-up result; inactive = below that.

Test: M. tuberculosis growth inhibition, HTS (AID 449762);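 note: bacterial growth assessed after seven days of incubation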
Settings: M. tuberculosis H37Rv growth inhibition, 7H9 media; at 25 µM; hits give high values

| Compound | inhibition |
| --- | --- |
| N#CCCn1cc(C(=O)Nc2cccc(C(=O)O)c2)c(-c2ccc(Cl)cc2)n1 | -2.32% |
| Cc1ccccc1COc1ccc(-c2nnn(CC(=O)O)n2)cc1 | 0.49% |
| CCOc1ccc(NC(=O)CN(C)C(=O)c2c(-c3ccccc3)noc2C)cc1OCC | -10.4% |
| CCc1ccccc1NNC(=O)CCc1ccccc1 | 4.45% |
| Cc1ccc(NC(=O)CCC(=O)NNC(=O)CCc2ccccc2)c(C)c1 | 8.11% |
| CCOC(=O)CSc1nnc(CSc2nc3sc4c(c3c(=O)[nH]2)CCC4)n1C | -1.21% |
| COCCN1C(=O)C(CC(=O)Nc2ccccc2)SC1=Nc1ccc(OC)cc1 (stereo not drawn) | 6.34% |
| Cc1ccc(NC(=O)c2cc(-c3ccccc3)nn2-c2ccccc2)c(Br)c1 | 62.5% |
| Cc1ccc(NC(=O)c2cc(-c3ccccc3)nn2-c2ccccc2)cc1 | 0.76% |
| Cc1ccnc(NC(=O)COC(=O)C2COc3ccccc3O2)n1 (stereo not drawn) | -4.37% |
| CCOc1ccc(S(=O)(=O)N2CCCCC2)cc1NS(=O)(=O)c1cccs1 | -3.42% |
| COc1cc([C@@H]2c3cc4c(cc3[C@@H](OC)[C@H]3COC(=O)[C@H]23)OCO4)cc(OC)c1O | -15.3% |
| COc1cc([C@@H]2c3cc4c(cc3[C@H](O)[C@H]3COC(=O)[C@H]23)OCO4)cc(OC)c1OC | -2.97% |
| Cc1ccc(NC(=O)c2ccc3ccccc3n2)nc1 | 5.21% |
| CCc1ccc(NC(=O)C(C)OC(=O)c2ccc(NS(=O)(=O)c3ccc(C)c([N+](=O)[O-])c3)cc2)cc1 (stereo not drawn) | -6.87% |
| COc1ccc(CCNC(=O)C2CC(c3cccc([N+](=O)[O-])c3)=NO2)cc1 (stereo not drawn) | 2.77% |
| CC(C)Cc1nn2c(=O)cc(CSCC(=O)Nc3ccccc3F)nc2s1 | -6.22% |
| Cc1cc(C(=O)CSc2ccc(Cl)cc2)cc(C)c1OC(=S)N(C)C | -12.1% |
| Cc1ccc(N2C(=O)N(CC(=O)c3cc(C)ccc3C)C(=O)C2C)cc1 (stereo not drawn) | 4.01% |
| CCOc1ccc(NC(=S)NC(=O)c2cccnc2)c([N+](=O)[O-])c1 | 6.15% |
| Cn1c(O)c(C=NCCN2CCNCC2)c(=O)n(C)c1=O | -6.91% |
| O=c1[nH]c(=S)n(C2CCCCC2)c(O)c1C=NCCN1CCOCC1 | 4.57% |
| O=C1N/C(=N\N=C\c2ccc3ncccc3c2)SC1Cc1ccc(SC(F)F)cc1 (stereo not drawn) | -20.7% |
| O=C(O)CC1S/C(=N/N=C/c2ccccn2)NC1=O (stereo not drawn) | -2.11% |

| Compound | inhibition |
| --- | --- |
| O=S(=O)(NCc1ccccn1)c1ccc(Cl)s1 | 32.5% |
| N/C(=N\OC(=O)Nc1ccccc1)c1ncc(C(F)(F)F)cc1Cl | -4.86% |
| N/C(=N\OC(=O)Nc1ccc(Cl)cc1)c1ncc(C(F)(F)F)cc1Cl | 3.09% |
| Cc1ccc(CNC(=O)CNC(=O)[C@@H]2Cc3ccccc3CN2C(=O)OC(C)(C)C)cc1 | 4.75% |
| Cc1ccc(-c2cn(-c3ccccc3)c3[n+]2CCCS3)cc1 | 4.87% and -0.5% |
| c1ccc(-c2cn(-c3ccccc3)c3[n+]2CCCS3)cc1 | -1.4% |
| Cc1ccccc1CNC(=O)Nc1ccc(Cl)cc1 | 8.74% |
| CCOC(=O)/C(=C\C=C\c1ccccc1)NC(=O)c1ccccc1 | -0.56% |
| CCOC(=O)/C(=C/C=C/c1ccccc1)NC(=O)c1ccccc1 | 5.87% |
| O=Cc1cccc(Oc2ccc([N+](=O)[O-])cc2[N+](=O)[O-])c1 | 6.01% |
| Cc1nn(S(=O)(=O)N(C)C)c(C)c1CN1C(=O)c2ccccc2C1=O | -3.78% |
| Cc1c(CN(C)C)c2c(n1Cc1ccccc1)C(=O)c1ccccc1-2 | -0.73% |
| Cc1c(CN(C)C)c2c(n1C)C(=O)c1ccc(Br)cc1-2 | -6.76% |
| CC(C)(C)[C@@H]1C=C(C(N)=O)O[C@H](OCc2ccc(CO)cc2)C1 | 3.59% |
| CCn1cc(/C=N\NC(=O)c2c[nH]c3ccccc23)c(C)n1 | 4.35% |
| COc1cccc2c(=S)c(CCC(C)=O)c(C)[nH]c12 | -1.19% |
| O=C(c1ccccc1)N1N=C(c2ccccc2)CC1(O)C(F)(F)F (stereo not drawn) | 17.4% |
| O=C(c1ccccc1)N1N=C(c2ccc(F)cc2)CC1(O)C(F)(F)F (stereo not drawn) | 14.8% |
| COc1ccccc1C1CCN(Cc2ccc(Cl)c(Cl)c2)CC1 | 6.04% |
| COc1ccccc1C1CCN(Cc2ccccc2)CC1 | -7.77% |
| CCCn1c(=S)[nH]c2cc(C(=O)NCC3CCCO3)ccc2c1=O (stereo not drawn) | -7.34% |
| COc1ccc(C=Nc2cccc3c(=O)[nH][nH]c(=O)c23)c2ccccc12 | -1.04% |
| Cc1ccc(/C=N/NC(=O)C(=O)N/N=C/c2ccc(C)o2)o1 | -4.38% |
| Cc1ccc(C)c(/C=N/NC(=S)NC(C)C)c1 | -0.52% |

| Compound | inhibition |
| --- | --- |
| CC(C)NC(=S)N/N=C/c1ccc(C(C)(C)C)cc1 | 3.03% |
| COC(=O)N/N=C/c1cc(Br)ccc1O | -4.56% |
| COC(=O)c1nonc1NCn1nnc2ccccc21 | -13.7% |
| Cc1ccccc1-n1c(-c2ccoc2)nc2ccccc2c1=O | 13.6% |
| O=C(CCN1CCN(c2ccccc2F)CC1)Nc1ccc(F)cc1 | -1.83% |
| S=c1[nH]nc(C2CCCCC2)n1/N=C/C=C/c1ccccc1 | 0.75% |
| Cc1cc(C(=O)OCC(=O)N2CCc3ccccc32)c(C)o1 | 0.97% |
| Cc1ccc(OCCC(=O)OCC(=O)NC(=O)NC2CCCC2)cc1 | 6.88% |
| CC(C)(C)c1ccc(OCCC(=O)OCC(=O)NC2CC2)cc1 | -4.78% |
| Cc1cc(=O)oc2c(C)c(OC(C)C(=O)NCC(O)c3ccccc3)ccc12 (stereo not drawn) | 0.93% |
| C[C@H](CO)N1C[C@H](C)[C@@H](CN(C)S(=O)(=O)c2ccc(F)cc2)Oc2c(NC(=O)NC3CCCCC3)cccc2C1=O | 6.78% |
| CCOC(=O)C1CCCN(C2CCN(Cc3nc(-c4ccccc4)no3)CC2)C1 (stereo not drawn) | -1.09% |
| Cc1c(Nc2cc(=O)oc3ccccc23)c(=O)n(-c2ccccc2)n1C | -1.53% |
| CCCc1ccc(S(=O)(=O)NCCc2ccncc2)cc1 | 2.76% |
| CCCCc1ccc(S(=O)(=O)NCCc2ccncc2)cc1 | 21.7% |
| CCC(C(=O)Nc1cccc(S(=O)(=O)N(C)c2ccccc2)c1)c1ccccc1 (stereo not drawn) | -1.21% |
| COc1cccc(Nc2c([N+](=O)[O-])cncc2[N+](=O)[O-])c1 | 65.1% |
| O=C(O)c1cccc(Nc2ccc([N+](=O)[O-])c3nonc23)c1 | 2.67% |
| O=C(COC(=O)CSc1ccc(F)cc1)NCc1ccco1 | -1.1% |
| O=C(O)c1cccc(S(=O)(=O)Nc2cccc3ccccc23)c1 | 20.9% |
| NC(N)=NN=C1c2ccccc2-c2ccccc21 | 6.09% |
| CCN(CC)CCOc1ccc2c(c1)C(=NO)c1cc(OCCN(CC)CC)ccc1-2 | 9.59% |
| O=C(Cc1cccc(NC(=O)C2CCN(C(=O)C3CCCC3)CC2)c1)Nc1cccc(C(=O)N2CCCC2)c1 | -2.63% |
| CC(=O)Nc1ccc(NS(=O)(=O)c2ccc(-c3cnc(C4CC4)o3)cc2)cc1 | -1.71% |

| Compound | inhibition |
| --- | --- |
| COc1ccc(Cl)cc1S(=O)(=O)N(C)CC(=O)N1CCCC1 | 7.61% |
| CCOC(=O)c1ccc(NC(=O)COc2coc(CN3CCc4ccccc43)cc2=O)cc1 | 34.3% |
| Cc1ccc(C)c(NC(=O)COc2coc(CN3CCc4ccccc43)cc2=O)c1 | 47.8% |
| COc1ccc(OC)c(NC(=O)Cn2cc(C#N)c3ccccc32)c1 | -1.64% |
| Cc1ccc(S(=O)(=O)NC(=O)COc2ccccc2C)c(C)c1 | 0.6% |
| O=C(CCC1CCCCC1)NC1=NCCS1 | -6.25% |
| c1ccc(N/N=C2\CCCc3ccccc32)nc1 | 9.09% |
| Cc1cc(NC2CCCCC2)nc2ccccc12 | 10% |
| O=C(NNC(=O)C1CCN(C(=O)Nc2ccccc2)CC1)c1ccc([N+](=O)[O-])cc1 | -0.74% |
| COc1cc(NC(=O)NNC(=O)c2cc3occc3n2C)cc(OC)c1OC | -1.55% |
| Cc1ccc(CS(=O)(=O)c2ncc(Cl)c(C(=O)Nc3ccc(OC(F)F)cc3)n2)cc1 | 1.02% |
| O=C(Nc1ccc(OC(F)F)cc1)c1ncc(Cl)c(Cl)c1Cl | 3.27% |
| CCCCN(C(=O)c1c(CC)noc1C)c1c(N)n(CCCC)c(=O)[nH]c1=O | -5.14% |
| COc1cccc(CNC(=O)c2nnn(CC(=O)Nc3ccc4c(c3)OCO4)c2N)c1 | -1.11% |
| CCOC(=O)c1ccc(Oc2nc(OC)nc(N(C)C)n2)cc1 | 4.44% |
| CCOC(=O)c1ccc(Oc2nc(N(C)C)nc(N(C)C)n2)cc1 | 17% |
| CCc1nnc(N/N=C/c2ccccc2F)n1N | 31.3% |
| CCc1nnc(N/N=C/c2cc(Br)c(O)cc2O)n1N | 0.32% |
| CCN(CCn1cccn1)Cc1nc(-c2ccc(C(=O)OC)cc2)no1 | 24% |
| COC(=O)c1ccc(-c2noc(CN(Cc3ccncc3)CC3CCCO3)n2)cc1 (stereo not drawn) | 41.2% |
| O=C(CSc1nnnn1C1CCCC1)N1CCOCC1 | -0.48% |
